Results on 9 molecules are retold here after PubChem BioAssay (Tox21).

Records with an inconclusive call do not appear. Activity calls are given as the source filed them. Unless noted, calls follow the shape of the dose curve; as a rule, active = well fitted curve in the direction sought with a large enough effect in the repeat runs; inconclusive = weak or mixed curves; inactive = no such curve, though single readings can be large; an effect the other way counts as inactive or inconclusive.

The nature of assay [1]: qHTS assay to identify small molecule antagonists of the estrogen related receptor (ERR) signaling pathway from Tox21 library - cell viability counter screen (AID 1224834). Also: nearly all actives have a fitted effect of over 30% in size. The method, boiled down: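 After 17.5 h of compound exposure at 37 C, ERR cells are incubated with CellTiter-Fluor for 30 min and fluorescence intensity serves as the viability measure.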
Assay [2] has as its target Luciferin 4-monooxygenase (Photinus pyralis) (UniProt P08659). As to the kind of experiment: qHTS assay to identify small molecule inhibitors of firefly luciferase (AID 1224835). Also: nearly all actives have a fitted effect of over 25% in size. Also: potency is read from the fitted curve at half-maximal effect. In short, it runs like this: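 Inhibition of purified Photinus luciferase is measured by luminescence. Substrate levels (D-luciferin, ATP) sit at their KM values. Each compound is tested in a concentration series.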
(In general: In qHTS, concentration-response curves come from the screen itself.)

The nature of assay [3]: qHTS assay to identify small molecule agonists of the constitutive androstane receptor (CAR) signaling pathway - cell viability counter screen (AID 1224836). Also: series mostly up to about 92 µM; nearly all actives have a fitted effect of over 45% in size. In short, it runs like this: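 Fluorescence from CellTiter-Fluor indicates live cells after 23 h exposure. The human hepatoma line expresses hCAR and a CYP2B6-2.2kb reporter. Incubation medium contains 0.75 uM PK11195 (final).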

The nature of assay [4]: qHTS assay to identify small molecule antagonists of the constitutive androstane receptor (CAR) signaling pathway - cell viability counter screen (AID 1224837). Also: series mostly up to about 92 µM; nearly all actives have a fitted effect of over 45% in size. In short, it runs like this: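 Counter screen run in HepG2-CYP2B6-hCAR cells: 4 hr settle, compound titration (15 concentrations) with 50 nM CITCO, 23 hr at 37 C/5% CO2, CellTiter-Fluor fluorescence.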
Assay [5] can be described thus: qHTS assay to identify small molecule antagonists of the estrogen related receptor signaling pathway with the pleiotropic PPARgamma coactivator (PGC) from Tox21 10K library - cell viability counter screen (AID 1224840; active = well fitted cell-killing curve with a large enough effect in the repeat runs, not every such curve was filed as active; also: nearly all actives have a fitted effect of over 40% in size). In short, it runs like this: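 Following seeding of 2,000 PGC/ERR cells/well and 6 hours' incubation, test compounds were delivered in DMSO. The plates then sat 17.5 hours at 37 C before a fluorogenic live-cell protease reagent (CellTiter-Fluor) was read after 30 min.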

Assay [6] in a line: qHTS assay to identify small molecule antagonists of the estrogen related receptor signaling pathway with the pleiotropic PPARgamma coactivator (PGC) from Tox21 10K library (AID 1224841; call rule not given here; also: actives are mostly falling curves and most rising ones were filed inactive; nearly all actives have a fitted effect of over 50% in size; also: potency is read from the fitted curve at half-maximal effect). In short, it runs like this: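 qHTS antagonist format: PGC/ERR cells, 2k/well, compound in DMSO by pin transfer after 6 h attachment, 18 h treatment at 37 C, One-Glo luminescence read at 30 min.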

The nature of assay [7]: qHTS assay to identify small molecule agonists of the estrogen related receptor signaling pathway with the pleiotropic PPARgamma coactivator (PGC) from Tox21 10K library (AID 1224842). Also: nearly all actives have a fitted effect of over 15% in size. In short, it runs like this:
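Luminescence from One-Glo (30 min, room temperature) measured after PGC/ERR cells had 18 h at 37 C with pinned compound (23 nL in DMSO). Cells had been seeded at 2,000 per well and pre-incubated 6 h.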

The target in assay [8] is Thyrotropin receptor (Homo sapiens) (UniProt P16473). As to the kind of experiment: qHTS assay to identify small molecule agonists of the thyroid stimulating hormone receptor (TSHR) signaling pathway (AID 1224843; calls by dose curve; also: nearly all actives have a fitted effect of over 45% in size). The method, boiled down: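 Screening of the Tox21 10K collection used HEK293 cells engineered with TSHR at 800 cells per well. After a 30-min room-temperature compound exposure, HTRF cAMP reagents were added and fluorescence recorded 1 h later.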

For assay [9], the target named is Nuclear receptor subfamily 1 group I member 3 (Homo sapiens) (UniProt Q14994). The assay is described as follows: qHTS assay to identify small molecule antagonists of the constitutive androstane receptor (CAR) signaling pathway (AID 1224838).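 Also: HepG2 cells stably expressing hCAR with CYP2B6 luciferase reporter stimulated by CITCO; nearly all actives have a fitted effect of over 40% in size.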 In short, it runs like this:
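Cell line: HepG2 double-stable for hCAR and CYP2B6-2.2kb reporter. Agonist: CITCO, 50 nM final. Compounds: 15 concentrations, 24 h, 37 C. Detection: ONE-Glo luminescence.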

The target is the same in assay [10]. The assay is described as follows: qHTS assay to identify small molecule agonists of the constitutive androstane receptor (CAR) signaling pathway (AID 1224839). Also: nearly all actives have a fitted effect of over 15% in size. Also: potency is read from the fitted curve at half-maximal effect. The method, boiled down:
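Stable hCAR/CYP2B6-2.2kb HepG2 line in DMEM with 10% FBS; compounds (15 concentrations) and 0.75 uM PK11195 final, 24 h at 37 C/5% CO2, then ONE-Glo luminescence after 30 min.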

Luciferin 4-monooxygenase (Photinus pyralis), sequence (P08659 whole entry, looked up): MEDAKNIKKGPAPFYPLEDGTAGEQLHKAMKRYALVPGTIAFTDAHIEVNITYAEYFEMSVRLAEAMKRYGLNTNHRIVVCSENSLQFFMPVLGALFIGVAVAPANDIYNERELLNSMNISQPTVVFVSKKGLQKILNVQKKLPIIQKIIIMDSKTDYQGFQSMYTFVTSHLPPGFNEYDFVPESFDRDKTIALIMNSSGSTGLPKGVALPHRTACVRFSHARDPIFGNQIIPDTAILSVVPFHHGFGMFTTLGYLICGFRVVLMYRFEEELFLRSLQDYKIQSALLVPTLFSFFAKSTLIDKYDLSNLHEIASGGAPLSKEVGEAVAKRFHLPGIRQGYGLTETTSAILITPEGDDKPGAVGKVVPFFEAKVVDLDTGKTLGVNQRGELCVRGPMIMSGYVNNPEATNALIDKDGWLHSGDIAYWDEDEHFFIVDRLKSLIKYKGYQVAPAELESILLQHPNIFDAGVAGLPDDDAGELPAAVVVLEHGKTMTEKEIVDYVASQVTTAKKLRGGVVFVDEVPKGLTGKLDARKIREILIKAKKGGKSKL
Nuclear receptor subfamily 1 group I member 3 (Homo sapiens), sequence (Q14994 whole entry, looked up): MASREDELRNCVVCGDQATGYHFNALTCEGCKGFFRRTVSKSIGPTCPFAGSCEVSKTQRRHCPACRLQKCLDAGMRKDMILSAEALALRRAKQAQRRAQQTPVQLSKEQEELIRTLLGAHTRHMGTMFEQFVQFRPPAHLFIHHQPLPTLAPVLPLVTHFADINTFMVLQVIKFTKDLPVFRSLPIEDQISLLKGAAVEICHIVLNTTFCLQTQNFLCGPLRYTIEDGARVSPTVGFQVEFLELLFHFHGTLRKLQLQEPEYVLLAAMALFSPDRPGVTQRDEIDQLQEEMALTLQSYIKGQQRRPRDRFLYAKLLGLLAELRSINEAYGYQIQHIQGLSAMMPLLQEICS
Thyrotropin receptor (Homo sapiens), sequence (P16473 whole entry, looked up): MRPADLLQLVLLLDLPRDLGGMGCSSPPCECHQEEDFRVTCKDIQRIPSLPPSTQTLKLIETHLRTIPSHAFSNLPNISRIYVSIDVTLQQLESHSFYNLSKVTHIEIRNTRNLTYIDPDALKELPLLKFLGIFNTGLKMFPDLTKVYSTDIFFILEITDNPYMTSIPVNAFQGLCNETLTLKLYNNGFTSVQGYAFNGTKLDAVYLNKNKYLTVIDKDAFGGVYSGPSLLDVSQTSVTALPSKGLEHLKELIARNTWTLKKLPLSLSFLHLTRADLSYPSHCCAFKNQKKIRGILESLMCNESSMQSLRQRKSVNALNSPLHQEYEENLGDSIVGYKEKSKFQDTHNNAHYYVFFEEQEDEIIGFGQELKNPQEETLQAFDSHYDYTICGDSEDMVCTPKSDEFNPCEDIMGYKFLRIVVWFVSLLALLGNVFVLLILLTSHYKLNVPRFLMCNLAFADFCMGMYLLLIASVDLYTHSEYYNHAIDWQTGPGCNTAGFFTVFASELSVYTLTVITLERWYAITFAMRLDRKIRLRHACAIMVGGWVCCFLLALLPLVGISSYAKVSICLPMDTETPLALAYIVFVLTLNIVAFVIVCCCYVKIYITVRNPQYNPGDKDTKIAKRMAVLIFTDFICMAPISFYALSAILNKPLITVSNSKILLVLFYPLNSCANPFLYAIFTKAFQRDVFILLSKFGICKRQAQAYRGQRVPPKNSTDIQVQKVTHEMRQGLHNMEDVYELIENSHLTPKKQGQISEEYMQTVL

In the case of `Oc1cccc(Cl)c1`, the Potency entry in assay [1], in assay [2], in assay [3], in [4], in [5] and in [6] was “inactive” in each case. Besides, the Potency result in assay [7] and in [8] was “inactive” throughout.
`CN1CC[C@]23c4c5ccc(O)c4O[C@H]2[C@@H](O)C=C[C@H]3[C@H]1C5`: the Potency result in assay [1], in [2], in assay [3], in [4], in [9] and in assay [5] was “inactive” in each case. Further, the Potency result in assay [7] and in [8] was “inactive” each time.
`C[N+](C)(C)CCOC(=O)C(O)(c1ccccc1)c1ccccc1`: the Potency result in assay [1], in [2], in assay [3], in [4] and in assay [5] was “inactive” in each case.
As to `Cc1cnc(C2=NC(C)(C(C)C)C(=O)N2)c(C(=O)O)c1` (stereo unspecified), the Potency entry in [1], in [2], in assay [3], in [4], in assay [5] and in [8] was “inactive” each time.
Turning to `CCC1(C2=NCCN2)Cc2ccccc2O1` (stereo unspecified), the Potency result in assay [1], in [2], in assay [3], in assay [4], in [5] and in assay [6] was “inactive” in each case. The Potency result in assay [7] and in assay [8] was “inactive” in each case.
Regarding `COC1=CC(=O)O[C@@H](/C=C/c2ccc3c(c2)OCO3)C1`, the Potency entry in [1], in assay [3], in [4], in [5], in assay [7] and in [8] was “inactive” throughout. The Potency in [2] is 60.6 µM (active); in assay [6], 18.5 µM (active).
In the case of `CC(Cc1ccccc1)NCc1ccccc1Cl` (stereo unspecified), the Potency entry in [1], in assay [3], in assay [4], in assay [9], in assay [5] and in assay [8] was “inactive” throughout. Also, the Potency in assay [10] was 26.6 µM (active).
`CC(C)(C)NCC(O)c1ccccc1Cl` (stereo unspecified): the Potency result in assay [1], in assay [3], in assay [4], in assay [9], in assay [10] and in [5] was “inactive” each time. In addition, the Potency entry in assay [6], in assay [7] and in [8] was “inactive” throughout.
Turning to `O=C(O)CCCOc1ccc(Cl)cc1Cl`, the Potency entry in [1], in assay [3], in assay [4], in assay [9], in assay [10] and in [5] was “inactive” each time. Besides, the Potency entry in assay [8] was “inactive”.
